The results in this text go back to PubChem BioAssay (Tox21).

A number with no mark means an inactive call. Results filed as inconclusive are left out. The source made the active and inactive calls. Calls come from the whole dose curve.

The target of assay [1] is Acetylcholinesterase (Homo sapiens) (UniProt P22303). Put plainly: Acetylcholinesterase (AChE) small molecule antagonists: colormetric cell-based qHTS assay (AID 1347395). Note: nearly all actives have a fitted effect of over 30% in size. In short, it runs like this: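 SH-SY5Y cells, plated overnight at 37 C, were exposed to compounds for 30 min at 37 C and 5% CO2. Acetylthiocholine plus DTNB was then added, and thiocholine from endogenous AChE was quantified colorimetrically after 90 min at 37 C.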
Sequence of Acetylcholinesterase (Homo sapiens) (P22303 whole entry, looked up): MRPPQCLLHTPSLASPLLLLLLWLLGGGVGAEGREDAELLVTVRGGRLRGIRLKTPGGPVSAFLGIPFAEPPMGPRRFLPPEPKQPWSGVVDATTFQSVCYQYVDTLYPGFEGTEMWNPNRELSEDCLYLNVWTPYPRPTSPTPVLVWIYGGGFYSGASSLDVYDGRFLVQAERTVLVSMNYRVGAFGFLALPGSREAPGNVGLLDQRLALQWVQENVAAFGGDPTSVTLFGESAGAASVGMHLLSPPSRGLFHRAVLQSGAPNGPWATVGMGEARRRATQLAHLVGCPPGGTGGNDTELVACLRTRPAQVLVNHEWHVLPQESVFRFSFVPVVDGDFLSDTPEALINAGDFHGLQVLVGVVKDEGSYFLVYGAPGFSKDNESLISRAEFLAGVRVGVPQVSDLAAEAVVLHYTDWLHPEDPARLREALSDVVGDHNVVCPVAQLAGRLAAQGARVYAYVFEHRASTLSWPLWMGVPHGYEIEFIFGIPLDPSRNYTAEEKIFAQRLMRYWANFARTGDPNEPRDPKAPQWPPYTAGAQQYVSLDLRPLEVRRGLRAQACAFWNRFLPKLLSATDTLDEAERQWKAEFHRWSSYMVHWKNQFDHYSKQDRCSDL
Background: Quantitative high-throughput screening tests each substance at several concentrations.

Assay [2] has the same target. Put plainly: Acetylcholinesterase (AChE) small molecule antagonists: enzyme-based qHTS assay (AID 1347397). Note: nearly all actives have a fitted effect of over 55% in size. To be noted: Potency: AChE enzyme activity inhibition; outcome: AChE enzyme activity inhibition. In short, it runs like this:
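Absorbance-based detection of thiocholine with DTNB served as the read-out. Recombinant human AChE was exposed to compound for 30 min at RT before a 10 min RT incubation with acetylthiocholine.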

Assay [3] has the same target. Description: Acetylcholinesterase (AChE) small molecule antagonists: enzyme-based qHTS assay with human liver microsomes (AID 1347399). Note: nearly all actives have a fitted effect of over 60% in size. Conditions: Potency: qHTS inhibition; outcome: qHTS inhibition. In short, it runs like this: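 Recombinant human AChE (50 mU/mL in the enzyme mix) and human liver microsomes (0.25 mg/mL final) were preincubated with compound and NADPH (0.25 mg/mL final) for 30 min at 37 C. Acetylthiocholine/DTNB was then added; thiocholine was read colorimetrically after 10 min at room temperature.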
% is set by controls: 0 for no effect and ±100 for the full control effect; potency is the fitted concentration of half-maximal effect.

In the case of `O=C1C=CC(=O)N1c1ccc(Cc2ccc(N3C(=O)C=CC3=O)cc2)cc1`, the Potency entry in assay [1], in assay [2] and in assay [3] was “inactive” in each case.
`CC(=O)Oc1cccc(C)c1`: the Potency result in assay [1], in assay [2] and in assay [3] was “inactive” in each case.
For `N[C@@H]1CONC1=O`, the Potency entry in assay [1], in assay [2] and in assay [3] was “inactive” in each case.
Regarding `NCCCN1CCOCC1`, the Potency result in assay [1], in assay [2] and in assay [3] was “inactive” each time.
Turning to `CCOC(=O)c1ccc(C#Cc2ccc3c(c2)C(C)(C)CCS3)nc1`, the Potency result in assay [1], in assay [2] and in assay [3] was “inactive” in each case.
Turning to `C(/C=C/C=C/Nc1ccccc1)=Nc1ccccc1`, in assay [1], the Potency was 35.6 µM (active). Also, the Potency entry in assay [2] and in assay [3] was “inactive” each time.
On to `CCOC(=O)C(=O)c1csc(NC=O)n1`, for which the Potency entry in assay [1], in assay [2] and in assay [3] was “inactive” in each case.
Turning to `CN1CCCC(CC2c3ccccc3Sc3ccccc32)C1` (stereo unspecified), the Potency result in assay [1], in assay [2] and in assay [3] was “inactive” in each case.
Take `CCCC1CCCC(=O)O1` (stereo unspecified): the Potency result in assay [1], in assay [2] and in assay [3] was “inactive” in each case.
As to `O=C[C@H](O)[C@@H](O)[C@H](O)[C@H](O)CO`, the Potency result in assay [1], in assay [2] and in assay [3] was “inactive” throughout.
In the case of `CNC(=O)c1ccccc1Sc1ccc2c(/C=C/c3ccccn3)n[nH]c2c1`, the Potency entry in assay [1], in assay [2] and in assay [3] was “inactive” throughout.
Take `COC(C)(C)CC(C)=O`: the Potency entry in assay [1], in assay [2] and in assay [3] was “inactive” throughout.
Take `CN1CC(=O)N2[C@H](c3ccc4c(c3)OCO4)c3[nH]c4ccccc4c3C[C@@H]2C1=O`: in assay [1], the Potency was 27.5 µM (active). The Potency entry in assay [2] and in assay [3] was “inactive” in each case.
With `COc1cc(N)c(Cl)cc1C(=O)NC1CCN(CCCOc2ccc(F)cc2)CC1OC` (stereo unspecified), the Potency entry in assay [1], in assay [2] and in assay [3] was “inactive” throughout.
In the case of `CCOC(=O)C(Br)c1ccccc1` (stereo unspecified), the Potency in assay [1] is 71 µM (active). For the same compound, the Potency result in assay [2] and in assay [3] was “inactive” each time.
For `NCc1cccc(C2CCN(C(=O)c3ccc(C#Cc4ccccc4F)o3)CC2)c1`, the Potency entry in assay [1] and in assay [3] was “inactive” each time. For the same compound, the Potency in assay [2] was 79.6 µM (active).
Turning to `N#Cc1ccc(C2CCCc3cncn32)cc1` (stereo unspecified), the Potency result in assay [1], in assay [2] and in assay [3] was “inactive” throughout.
`CCN(CCCCOC(=O)c1ccc(OC)c(OC)c1)C(C)Cc1ccc(OC)cc1` (stereo unspecified): in assay [1], the Potency was 17.4 µM (active). For the same compound, the Potency entry in assay [2] and in assay [3] was “inactive” each time.
With `Cc1onc(-c2c(Cl)cccc2Cl)c1C(=O)N[C@@H]1C(=O)N2[C@@H]1SC(C)(C)[C@@H]2C(=O)O`, the Potency result in assay [1], in assay [2] and in assay [3] was “inactive” in each case.
On to `C=C(C)CCCC(C)CCO` (stereo unspecified), for which the Potency result in assay [1], in assay [2] and in assay [3] was “inactive” each time.
Consider `CCN(CC)CCOc1ccc(C(O)(Cc2ccc(Cl)cc2)c2ccc(C)cc2)cc1` (stereo unspecified), for which the Potency entry in assay [1], in assay [2] and in assay [3] was “inactive” throughout.
Turning to `CC1(C)CCC(C)(C)c2cc(NC(=O)c3ccc(C(=O)O)cc3)ccc21`, the Potency entry in assay [1], in assay [2] and in assay [3] was “inactive” in each case.
On to `CN1CCN(CC(=O)N2c3ccccc3C(=O)Nc3cccnc32)CC1`, for which, in assay [1], the activity, negative = inhibition is 0.44% [at 10.5 µM]. In addition, the activity change, negative = inhibition in assay [2] is 0.584% [at 10.5 µM]; in assay [3], -0.472% [at 10.5 µM].
Take `CCN(CC)CCOc1ccccc1C(=O)CCc1ccccc1`: the Potency result in assay [1], in assay [2] and in assay [3] was “inactive” each time.
With `OCCN1CCN(CCCN2c3ccccc3Sc3ccc(Cl)cc32)CC1`, the Potency result in assay [1], in assay [2] and in assay [3] was “inactive” in each case.
On to `CC(C)=C1CC[C@@H](C)CC1=O`, for which the Potency result in assay [1], in assay [2] and in assay [3] was “inactive” throughout.
Take `BrCCCCCBr`: the Potency result in assay [1], in assay [2] and in assay [3] was “inactive” throughout.
With `CCOC(=O)N1CCC(Nc2ccc(Cl)cc2N)CC1`, the Potency entry in assay [1], in assay [2] and in assay [3] was “inactive” each time.
For the compound `CCOC(=N)CC(=O)OCC`, the Potency result in assay [1], in assay [2] and in assay [3] was “inactive” in each case.
Take `c1ccc([C@H]2CN3CCSC3=N2)cc1`: the call in assay [1], in assay [2] and in assay [3] was inactive.
Turning to `Cc1nc(N)nc(N)c1-c1ccc(Cl)c(Cl)c1`, the Potency entry in assay [1], in assay [2] and in assay [3] was “inactive” each time.
With `O=S(=O)(O)SSS(=O)(=O)O`, the Potency in assay [1], in assay [2] and in assay [3] was 71 µM (active) throughout.
As to `CC(C)C1OCCN1CCOC(=O)NCCCCCCNC(=O)OCCN1CCOC1C(C)C` (stereo unspecified), the Potency result in assay [1], in assay [2] and in assay [3] was “inactive” each time.
With `COc1cc(S(=O)(=O)O)c(C)cc1N=Nc1c(O)ccc2cc(S(=O)(=O)O)ccc12`, the Potency entry in assay [1], in assay [2] and in assay [3] was “inactive” in each case.
For `CC(CN(C)C)CN1c2ccccc2CCc2ccccc21` (stereo unspecified), the Potency result in assay [1], in assay [2] and in assay [3] was “inactive” each time.
As for `O=C(CCN1CCN2CCCC2C1)N1c2ccccc2Sc2ccc(Cl)cc21` (stereo unspecified), the activity, negative = inhibition in assay [1] is 0% [at 23.6 µM]. The activity change, negative = inhibition in assay [2] was 0.831% [at 23.6 µM]; in assay [3] it was 1.34% [at 23.6 µM].
For `CC1CC(=O)NN=C1c1ccc(NCC(C)(C)NCC(O)COc2cc(Cl)ccc2C#N)cc1` (stereo unspecified), in assay [1], the Potency was 24.5 µM (active). Besides, the Potency entry in assay [2] and in assay [3] was “inactive” in each case.
Regarding `CSc1ccc(Oc2ccc(S(N)(=O)=O)cc2CN(C)C)cc1C`, the Potency entry in assay [1], in assay [2] and in assay [3] was “inactive” in each case.
`Oc1ccc(C2CNCCc3c2cc(O)c(O)c3Cl)cc1` (stereo unspecified): the Potency entry in assay [1], in assay [2] and in assay [3] was “inactive” each time.
In the case of `O[C@@H](CNC[C@H](O)[C@H]1CCc2cc(F)ccc2O1)[C@@H]1CCc2cc(F)ccc2O1`, the Potency result in assay [1], in assay [2] and in assay [3] was “inactive” in each case.
Regarding `CS(=O)(=O)c1ccc(-c2cn3ccccc3n2)cc1`, the Potency entry in assay [1], in assay [2] and in assay [3] was “inactive” each time.
On to `C[C@@H]1C[C@H]2[C@@H]3CCC4=CC(=O)C=C[C@]4(C)[C@@]3(Cl)[C@@H](O)C[C@]2(C)[C@@]1(OC(=O)c1ccco1)C(=O)CCl`, for which the Potency result in assay [1], in assay [2] and in assay [3] was “inactive” each time.
